For 30 molecules, PXC50 results are on record in ChEMBL document CHEMBL3988442, “University of Dundee, Small-Polar-MMV Screening Library” (2021).

For this assay, the target named is T1, Methionyl-tRNA synthetase, putative (Leishmania donovani (strain BPK282A1)) (UniProt E9BF75).
T1 sequence (whole entry): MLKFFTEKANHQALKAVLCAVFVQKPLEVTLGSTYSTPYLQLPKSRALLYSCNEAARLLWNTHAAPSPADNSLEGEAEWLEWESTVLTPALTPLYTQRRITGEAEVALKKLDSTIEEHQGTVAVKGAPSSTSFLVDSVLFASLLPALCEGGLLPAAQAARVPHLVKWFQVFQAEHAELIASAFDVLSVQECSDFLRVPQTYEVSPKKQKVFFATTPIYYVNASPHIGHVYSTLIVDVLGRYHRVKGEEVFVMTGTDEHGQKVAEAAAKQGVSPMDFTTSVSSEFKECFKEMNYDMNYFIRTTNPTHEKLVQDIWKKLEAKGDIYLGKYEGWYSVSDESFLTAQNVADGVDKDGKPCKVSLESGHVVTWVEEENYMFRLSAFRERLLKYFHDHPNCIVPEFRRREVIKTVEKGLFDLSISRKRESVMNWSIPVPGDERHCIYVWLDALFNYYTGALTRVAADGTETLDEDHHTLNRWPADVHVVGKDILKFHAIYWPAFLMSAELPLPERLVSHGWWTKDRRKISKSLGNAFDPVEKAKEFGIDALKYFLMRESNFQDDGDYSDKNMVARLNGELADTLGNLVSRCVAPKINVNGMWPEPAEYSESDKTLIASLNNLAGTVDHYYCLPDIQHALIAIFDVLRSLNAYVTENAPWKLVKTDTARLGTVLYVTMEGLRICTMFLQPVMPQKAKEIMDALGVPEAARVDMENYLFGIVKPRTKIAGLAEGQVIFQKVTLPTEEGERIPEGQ
Description: Leishmania donovani Methionine tRNA synthetase (LdMetRS):v7. Dose response assay. Format: functional. Set-up: conc 80 nM, time 150 minutes.

As for `Cc1nc(N2CCC(NS(C)(=O)=O)CC2)c2c(-c3cccs3)csc2n1`, the PXC50 runs as follows: (MAX_EFFECT 36.61616162) under 4; (MAX_EFFECT 37.24489796) under 4.
`Cn1cc(CN2CCC(F)(F)C3(CCN(c4ncc(F)cn4)C3)C2)cn1` (stereo not given) had a PXC50 (MAX_EFFECT 3.286384977) of under 4 and a PXC50 (MAX_EFFECT 5.740740741) of under 4.
Take `O=C(NCC1CCCCC1)c1cc(=O)c2cc(F)cc(O)c2o1`: the PXC50 (MAX_EFFECT 5.56621881) was under 4 and the PXC50 (MAX_EFFECT 11.64274322) is under 4.
As for `CC(=O)NCCNc1nc(-c2cccnc2)nc2sc(C)c(C)c12`, the PXC50 is, setting by setting: (MAX_EFFECT 9.574468085) under 4; (MAX_EFFECT 10.3626943) under 4.
The molecule `Nc1noc2ccc(-c3cnc4ccc(NCCN5CCS(=O)(=O)CC5)nn34)cc12` had a PXC50 (MAX_EFFECT 6.106870229) of under 4 and a PXC50 (MAX_EFFECT 10.52631579) of under 4.
For the molecule `Cc1sc2nc(C(F)(F)F)nc(N3CCN(S(C)(=O)=O)CC3)c2c1C`, the PXC50 is under 4 (MAX_EFFECT 4.699738903) and under 4 (MAX_EFFECT -2.872062663).
`CCc1nc(NCCCN(C)C)c2cc(C)sc2n1` came in with a PXC50 (MAX_EFFECT 12.06030151) of under 4 and a PXC50 (MAX_EFFECT 14.98771499) of under 4.
As to `Cc1nc(NCCCC(=O)O)c2c3c(sc2n1)CCCC3`, the PXC50 (MAX_EFFECT 9.823677582) was under 4 and the PXC50 (MAX_EFFECT 10.43256997) was under 4.
With `C[C@@H](Oc1cc(-n2cnc3cc(N)ccc32)sc1C(N)=O)c1ccccc1Cl`, the PXC50 is under 4 (MAX_EFFECT 24.18604651) and under 4 (MAX_EFFECT 25.87412587).
As to `NCC1CC1c1ccc(Cl)cc1Cl` (stereo not given), the PXC50 reads like this: (BOTTOM -0.51010351, HILLSLOPE 1.132508714, MAX_EFFECT 55.5075594, TOP 100.0) 3.07; (MAX_EFFECT 48.09885932) under 3.
Consider `Nc1noc2ccc(-c3cnc4ccc(NCC5CCCO5)nn34)cc12` (stereo not given), for which the PXC50 reads like this: (MAX_EFFECT 19.33842239) under 4; (MAX_EFFECT 25.0) under 4.
Regarding `Cc1nc(NCCCS(N)(=O)=O)c2c(-c3cccs3)csc2n1`, the PXC50 by setting is: (MAX_EFFECT 6.297229219) under 4; (MAX_EFFECT 6.870229008) under 4.
`CC(C)C[C@H](N)COc1ccc(OC(F)(F)F)c(F)c1`: the PXC50 (MAX_EFFECT 10.87420043) is under 4 and the PXC50 (MAX_EFFECT 10.97308489) is under 4.
On to `OCc1ccncc1NCc1cnc(-c2ccccn2)s1`, for which the PXC50 is under 4 (MAX_EFFECT 2.34741784) and under 4 (MAX_EFFECT 7.222222222).
With `O=C(NCC1(O)CCCCC1)c1cc(=O)c2cc[nH]c(=O)c2o1`, the PXC50 by setting is: (MAX_EFFECT 6.333973129) under 4; (MAX_EFFECT 9.409888357) under 4.
`Cc1nc(NCCCN2CCC(O)CC2)c2c(-c3cccs3)csc2n1`: the PXC50 is, setting by setting: (MAX_EFFECT 4.325699746) under 4; (MAX_EFFECT 7.808564232) under 4.
The molecule `CCc1nc(NCCCC(=O)O)c2cc(CC)sc2n1` had a PXC50 (MAX_EFFECT 11.55778894) of under 4 and a PXC50 (MAX_EFFECT 13.02211302) of under 4.
On to `Cc1nc(N2CCN(c3cnccn3)CC2)c2c3c(sc2n1)CCCC3`, for which the PXC50 was under 4 (MAX_EFFECT 22.45989305) and under 4 (MAX_EFFECT 25.13661202).
As for `CCc1cc2c(NCCCN(C)C)nc(-c3ccccc3)nc2s1`, the PXC50 reads like this: (MAX_EFFECT 10.07371007) under 4; (MAX_EFFECT 10.55276382) under 4.
On to `CCNC(=O)c1ccc2ccc(N(CC)CC)n2c1`, for which the PXC50 by setting is: (MAX_EFFECT 16.85185185) under 4; (MAX_EFFECT 25.35211268) under 4.
As for `CN(c1ncnc2sccc12)C1CCCN(c2cccnn2)C1` (stereo not given), the PXC50 runs as follows: (MAX_EFFECT 11.26760563) under 4; (MAX_EFFECT 18.33333333) under 4.
Regarding `CCNc1nc(-c2ccc(CC)cc2)cc(C(F)(F)F)n1`, the PXC50 is under 4 (MAX_EFFECT 8.510638298) and under 4 (MAX_EFFECT 9.32642487).
In the case of `Cc1sc2nc(-c3cccs3)nc(N(C)CC(=O)N3CCCC3)c2c1C`, the PXC50 by setting is: (MAX_EFFECT 37.40458015) under 4; (MAX_EFFECT 42.06549118) under 4.
Consider `Cc1cc(Br)sc1CNCCCNc1cc(=O)c2ccccc2[nH]1`, for which the PXC50 (BOTTOM 0.0, HILLSLOPE 1.706331743, MAX_EFFECT 106.0465116, TOP 103.2080248) is 6.25 and the PXC50 (BOTTOM 0.0, HILLSLOPE 2.906661209, MAX_EFFECT 104.1958042, TOP 102.1210588) was determined as 6.14.
`Cc1c(C(=O)NC2CCCC2)ccc2ccc(N3CCN(S(C)(=O)=O)CC3)n12`: the PXC50 (MAX_EFFECT 3.645833333) was under 4 and the PXC50 (MAX_EFFECT 10.0877193) is under 4.
As for `CS(=O)(=O)N1CCN(c2ccc3ccc(C(=O)NC4Cc5ccccc5C4)cn23)CC1`, the PXC50 runs as follows: (BOTTOM 1.298239116, HILLSLOPE 2.724135748, MAX_EFFECT 51.19617225, TOP 47.98570818) 5.08; (BOTTOM 7.56395186, HILLSLOPE 1.844448201, MAX_EFFECT 55.57586837, TOP 59.35407924) 4.75.
Regarding `Cc1nc(N2CCN(CCO)CC2)c2c(-c3cccs3)csc2n1`, the PXC50 by setting is: (MAX_EFFECT 9.693877551) under 4; (MAX_EFFECT 12.37373737) under 4.
For the molecule `CS(=O)(=O)N1CCN(c2ccc3ccc(C(=O)NCC4(CO)CCCC4)cn23)CC1`, the PXC50 by setting is: (MAX_EFFECT 45.93301435) under 4; (MAX_EFFECT 48.99451554) under 4.
With `OB1OCc2ccccc21`, the PXC50 reads like this: (MAX_EFFECT 10.0456621) under 4; (MAX_EFFECT -0.566037736) under 4.
Take `Cc1sc2nc(C(F)(F)F)nc(N3CCC(NS(C)(=O)=O)CC3)c2c1C`: the PXC50 is under 4 (MAX_EFFECT 0.0) and under 4 (MAX_EFFECT 1.305483029).
